Reference: the supplement of paper PMC6555819

Legend:
Assay in all cases: PBM binding z-score (relative to random genomic background probes); higher = stronger binding; sequences stand for … in GC…GCGATTGACAGCGTAGAATGAAGG
[1] = test system: PPARg:RXRa DBDmut IVT, anti-RXR (DBD mutation: RXRa K156A/R161A, NR concentration 270 nM, RXRa partner concentration 90 nM)
Procedure, shortened: (§1)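 Scanned fluorescence from custom Agilent 4×180K protein-binding microarrays was regression-normalized. Binding z-scores use random background probes as reference. Ligand-free nuclear receptor dimers were incubated on the arrays for 1 h and detected with antibodies against each partner (one per run).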

[2] = test system: PPARg:RXRa IVT, anti-PPARg (NR concentration 270 nM, RXRa partner concentration 90 nM)
Procedure, shortened: as §1

[3] = test system: PPARg DBDmut:RXRa IVT, anti-PPARg (DBD mutation: PPARg1 K132A/R137A, NR concentration 270 nM, RXRa partner concentration 90 nM)
Procedure, shortened: as §1

[4] = test system: PPARg DBDmut IVT, anti-PPARg (DBD mutation: PPARg1 K132A/R137A, NR concentration 270 nM)
Procedure, shortened: as §1

[5] = test system: PPARg homodimer (NR concentration 180 nM)
Procedure, shortened: as §1

[6] = test system: PXR:RXRa (NR concentration 270 nM, RXRa partner concentration 90 nM)
Procedure, shortened: as §1

[7] = test system: PXR homodimer (NR concentration 270 nM)
Procedure, shortened: as §1

[8] = test system: RARa:RXR (NR concentration 270 nM, RXRa partner concentration 90 nM)
Procedure, shortened: as §1

[9] = test system: RARa homodimer (NR concentration 270 nM)
Procedure, shortened: as §1

[10] = test system: RARb:RXRa (NR concentration 270 nM, RXRa partner concentration 90 nM)
Procedure, shortened: as §1

[11] = test system: RARb homodimer (NR concentration 270 nM)
Procedure, shortened: as §1

[12] = test system: RARg:RXRa (NR concentration 270 nM, RXRa partner concentration 90 nM)
Procedure, shortened: as §1

[13] = test system: RARg homodimer (NR concentration 270 nM)
Procedure, shortened: as §1

[14] = test system: RXRa DBDmut IVT, anti-RXR (DBD mutation: RXRa K156A/R161A, NR concentration 90 nM)
Procedure, shortened: as §1

[15] = test system: RXRa homodimer (NR concentration 180 nM)
Procedure, shortened: as §1

[16] = test system: THRa:RXRa (NR concentration 90 nM, RXRa partner concentration 90 nM)
Procedure, shortened: as §1

[17] = test system: THRa homodimer (NR concentration 90 nM)
Procedure, shortened: as §1

[18] = test system: VDR homodimer (NR concentration 270 nM)
Procedure, shortened: as §1

Sequence	PBM binding z-score [1]	PBM binding z-score [2]	PBM binding z-score [3]	PBM binding z-score [4]	PBM binding z-score [5]	PBM binding z-score [6]	PBM binding z-score [7]	PBM binding z-score [8]	PBM binding z-score [9]	PBM binding z-score [10]	PBM binding z-score [11]	PBM binding z-score [12]	PBM binding z-score [13]	PBM binding z-score [14]	PBM binding z-score [15]	PBM binding z-score [16]	PBM binding z-score [17]	PBM binding z-score [18]
CCGACTGAGGCATAAGGTTACCATAAGCCAGCCC	0.216	-0.451	-0.747	-0.854	0.366	0.286	-0.308	1.03	0.101	0.876	1.13	0.506	0.395	0.281	0.885	2.07	1.53	0.195
CCAGACAGGTGAGAAGGTAACTTAGCCTCGATTA	0.936	0.458	0.104	-0.619	1.19	-0.169	0.402	0.0746	0.973	0.689	0.632	0.486	0.577	-0.104	0.246	0.524	0.316	0.118
CCTAGTTGGTCTGGAGGTCACACACCGGATATGA	0.138	2.42	-0.0171	0.512	3.95	4.72	1.81	5.16	2.41	3.59	4.22	4.49	3.84	0.895	4.63	3.67	2.69	2.97
CCTAGCAGGCCAGGGTCACTCATGCATTTCGCTT	-0.158	1.27	-1.04	-1.56	0.688	2.19	-0.121	2.67	-0.129	2.38	2.68	2.82	1.97	0.745	2.96	2.79	1.04	1.31
AGATCGAGGGCAATGAGTTGATAGCACGGGTGGC	2.97	2.42	0.184	-0.0429	0.453	1.53	3.29	0.437	0.369	2.12	1.18	0.862	1.38	1.73	0.854	0.856	0.0154	2.44
GCTATTAATTGAAAGGGCAACCGAATGATTCTCG	0.162	0.122	-0.051	-0.0832	1.66	0.52	1.04	0.517	2.31	2.02	1.96	0.91	1.26	0.65	0.421	0.301	-0.3	0.758
TCAGACAGGTGAAGGTAACTCAAGTACGCAGTCG	2.91	0.867	0.154	-0.232	0.845	0.794	0.336	0.988	0.423	1.14	0.996	0.573	0.747	1.54	1.13	1.68	0.516	0.389
GTACCAAGGTGAATTGGTCGTTGATGAGTAGGCG	1.6	1.85	0.108	0.076	-0.163	-0.436	-0.573	-0.15	-0.635	1.17	0.471	0.331	0.444	-0.385	0.215	1.17	0.25	-0.534
CAAACTAGGTCACCGGAAGGTCAAGGTCCGCATG	8.67	8.88	2.07	0.589	8.45	5.6	1.49	7.28	2.79	5.37	5.77	8.53	7.66	2.03	6.64	4.3	3.53	3.16
ACGGACAGGTGAGTGAAGGTAACTCAGCTGGACG	0.373	0.578	-0.111	-0.701	-0.338	-0.142	-0.376	0.477	-0.21	0.913	0.226	0.31	0.674	-0.495	0.344	1.69	-0.483	-0.502
CGAACTAGGTCAAGGACCGTGAATCTCCGCACGC	7.68	8.18	4.94	0.945	0.756	0.773	-0.365	1.63	-0.219	3.8	2.79	3.42	4.01	1.15	2.32	2.46	0.938	-0.163
CAAATTAGGTCACGAAAGGTCAAAGTCGAATGAC	8.68	8.9	4.28	2.39	5.32	7.26	2.64	7.69	3.07	5.8	6.08	8.12	8.73	2.57	8.6	5.25	3.01	3.61
ATCGAAAGGCCGAGGTGAGTATAGAGAAAGGGAA	-0.777	0.581	-0.257	0.0911	0.14	-0.348	0.0633	0.0364	-0.273	1.53	0.669	0.835	1.25	-0.863	0.294	0.936	0.0762	-0.433
CCTATTAGTTGACCATAAGGGCAATCGAAGCTCG	0.549	0.361	0.362	0.72	1.56	0.609	0.878	0.531	2.18	1.38	1.72	1.12	1.22	0.557	0.516	1.47	1.18	1.13
CGTCAAAGTTCCAGGTAACGTAACAGAAAGCAGC	0.434	0.748	-0.578	0.351	0.169	0.0635	-0.218	0.268	0.632	0.351	-0.0356	0.18	0.454	0.141	0.0249	0.992	0.691	0.0156
GCTATTAGTTGAAAGGGCAGCCGAATGATTCTCG	0.343	0.268	-0.735	-0.14	0.871	0.09	0.28	0.515	0.871	1.78	1.51	0.552	0.863	0.695	0.636	-0.12	-0.775	-0.507
ACTCGGAGGACAAAAGTCAGAGCTACGCCAGTGA	0.176	-0.114	-1.08	-0.828	0.0197	-0.626	-0.332	-0.564	-0.279	0.928	0.442	0.411	0.784	0.783	0.0563	0.186	-0.517	-0.631
AGAAGGAGGTTACCAAAGATCAGGGAAACGCTTG	2.51	2.63	0.699	0.604	0.719	1.25	0.551	1.46	0.412	1.89	1.11	1.66	1.54	-0.25	2.27	1.73	0.244	0.128
CATACTGGGTCAGCTAGGCCAGAGTAGGGACGGC	4.6	5.45	0.321	0.266	0.468	0.34	-0.327	0.776	-0.0823	3.04	2.13	2.65	3.42	-0.42	1.39	1.53	0.0605	-0.0161
CCAGACAGGTGAAAGGTATCTCAGTCTGGTACGC	2.04	1.9	0.166	-0.382	0.656	0.00827	-0.341	0.664	-0.422	0.68	0.311	0.551	0.554	0.109	0.972	0.0736	-0.151	-0.194
CGGCAAAGTTCAACTAAGGTAACGTAAAGCACGC	0.283	1.29	-0.451	-0.173	3.39	5.43	2.72	3.93	0.447	5.16	4	5.78	6.69	4.36	5.14	5.16	1.33	3.51
ACAGACAGGTGAGTAAAGGTAACTCAGCTGGACG	0.353	1.07	0.151	-0.231	-0.162	0.082	-0.77	1.06	-0.0924	0.798	0.365	0.666	0.622	-0.605	0.915	1.67	-0.828	-0.485
TCTTGTAGATCGAGCAGGTTAAGAAAGCCTGAGT	1.19	-0.156	0.439	0.279	0.237	0.342	-0.0974	0.496	-0.293	-0.102	-0.141	-0.28	-0.423	0.213	0.0253	0.0849	-0.506	-0.257
AGTCAACGTTCATCTAGGTAACGTAAGATATGCT	0.5	1.94	0.919	0.334	0.649	-0.212	-0.489	0.244	-0.0246	0.796	-0.148	0.363	0.744	-0.0413	0.0603	0.649	-0.132	-0.282
ATCTCTAGGTAACAAGTTCAGTGACAGAGAGGAC	3.59	3.2	1.48	1.17	1.56	1.61	1.61	1.11	1.47	1.81	1.97	1.58	1.52	0.868	0.971	1.49	1.14	2.97
TGAATGAGGTTATAAAATCAGGGAACGTTGCAAA	0.257	1.47	1.21	0.504	0.289	0.62	-0.104	0.96	-0.0179	0.918	0.0245	1.01	0.843	0.43	1.44	1.56	-0.0954	0.227
CCTGGTTGGTCAGGAGGTCACACACCGGATATGA	-0.199	2.62	-0.128	-0.135	2.95	3.98	0.67	4.45	1.25	3.44	4.02	4.98	4.31	0.0446	4.57	3.37	2.1	2.44
TCAGACAGGTGAAGGTAACTTAGGTACGCAGTCG	2.71	1.37	0.399	0.159	1.08	0.989	0.206	1.27	0.365	1.15	0.872	0.797	0.756	1.19	1.14	1.86	0.691	0.508
TCTAGCAGGCCAGAGGCTCACTCAAGAGGTACGG	0.411	-0.442	-1.19	-2.42	-1.71	-0.83	-1.3	-0.758	-1.3	-0.419	-0.995	-0.48	-0.695	-0.462	-0.277	-0.767	-1.59	-1.07
